Assay results reported in PubChem BioAssay (NCI).
About 79,000 compounds went through this panel and 15% of them were active in at least one assay; those are over-represented in the sample as a whole. Unmarked numbers belong to inactive results. Calls of active or inactive are those of the source. Rule as the data show it: active = growth inhibition above about 70%; inactive = the rest. Where a SMILES comes first, the peptide text is derived from it. [ ]: non-standard residue; d: D form. The star is where a group is joined. Phe(2-OMe) = COc1ccccc1C[CH](N)C(=O)O; Cbz = O=C(OCc1ccccc1)*; OBn = c1ccc(CO*)cc1

Legend:
[1] = NCI Yeast Anticancer Drug Screen. Data for the rad50 strain (AID 155);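 also: 0% = growth of vehicle-only cultures of the same strain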; details: S. cerevisiae rad50 strain growth inhibition, active compounds read high
Method in brief: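 Cells are treated with compound, grown, and their growth is then scored against vehicle-only cultures of the same repair-deficient yeast strain.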

[2] = NCI Yeast Anticancer Drug Screen. Data for the mec2-1 strain (AID 157); details: S. cerevisiae mec2-1 strain, active compounds read high
Method in brief: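 Growth inhibition is read against vehicle-treated controls after compound exposure of the mec2-1 yeast strain, which is defective in DNA damage repair or cell cycle control.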

[3] = NCI Yeast Anticancer Drug Screen. Data for the sgs1 mgt1 strain (AID 161);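 also: 0% = growth of cultures given vehicle only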; details: S. cerevisiae sgs1 mgt1 strain, active compounds read high
Method in brief: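 Yeast cells carrying a defined DNA-repair defect were exposed to test compounds. Growth inhibition was measured relative to vehicle-treated controls.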

[4] = NCI Yeast Anticancer Drug Screen. Data for the cln2 rad14 strain (AID 165);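 also: 0% = growth equal to vehicle treated cultures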; details: S. cerevisiae cln2 rad14 strain, active compounds read high
Method in brief: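 Growth inhibition, relative to vehicle-treated controls, is the read-out. The test organism is a yeast strain with defined genetic alterations, cln2 rad14.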

[5] = NCI Yeast Anticancer Drug Screen. Data for the bub3 strain (AID 167); details: S. cerevisiae bub3 mutant strain, active compounds read high
Method in brief: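 Part of a panel of yeast mutants defective in DNA damage repair or cell cycle regulation. Each strain is grown with compound, and inhibition is calculated relative to solvent-treated cultures.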

[6] = NCI Yeast Anticancer Drug Screen. Data for the mlh1 rad18 strain (AID 175); details: S. cerevisiae mlh1 rad18 strain growth inhibition, active compounds read high
Method in brief: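 Cells of a genetically altered yeast strain, deficient in DNA damage repair, were treated with compound. Their growth was then compared with that of vehicle-treated cultures to give inhibition.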

[7] = at 5.0 µM (retest, dose inferred, filed as 0.5)
[8] = at 50.0 µM (retest, dose inferred, filed as 5.0)

SMILES	growth inhibition [1, 7]	growth inhibition [1, 8]	growth inhibition ([1]; at 50.0 µM)	growth inhibition [2, 7]	growth inhibition [2, 8]	growth inhibition ([2]; at 50.0 µM)	growth inhibition [3, 7]	growth inhibition [3, 8]	growth inhibition ([3]; at 50.0 µM)	growth inhibition [4, 7]	growth inhibition [4, 8]	growth inhibition ([4]; at 50.0 µM)	growth inhibition [5, 7]	growth inhibition [5, 8]	growth inhibition ([5]; at 50.0 µM)	growth inhibition [6, 7]	growth inhibition [6, 8]	growth inhibition ([6]; at 50.0 µM)
O=C(CC(=O)C(F)(F)F)c1ccc(-c2ccccc2)cc1	27%	99% (active)	97% (active)	45%	99% (active)	98.2% (active)	39%	99% (active)	98% (active)	14%	98% (active)	97.8% (active)	36%	99% (active)	97.2% (active)	45%	99% (active)	98.7% (active)
Cc1ccc(SCc2ccccc2Cl)nn1	-2%	3%	6.6%	-9%	11%	-2.15%	-8%	17%	-2.3%	3%	20%	31.1%	6%	34%	15.4%	-1%	19%	4.75%
O=C(Oc1ccc(O)c2ccccc12)c1ccccc1	0%	2%	98.7% (active)	-3%	6%	98.6% (active)	1%	-16%	98.3% (active)	-7%	-5%	98.5% (active)	-5%	5%	98.5% (active)	-7%	7%	97.2% (active)
Cc1ccc(C(O)CCN2CCOCC2)c(C)c1 (configuration not stated)	26%	69%	81.5% (active)	30%	61%	45.1%	44%	68%	78% (active)	44%	71% (active)	57.2%	43%	82% (active)	70%	23%	65%	69.2%
CCC(C)(C[NH-])C[NH-].[Cl][Pt+2][Cl]	13%	27%	28%	19%	28%	45.9%	18%	28%	3.9%	26%	34%	10.4%	11%	28%	-14.7%	25%	42%	-17.6%
Cc1cc(C)cc([C@H](C)N=Cc2cc(Br)ccc2O)c1	11%	95% (active)	96% (active)	-14%	95% (active)	95.8% (active)	-1%	87% (active)	89.9% (active)	-4%	96% (active)	86.3% (active)	-10%	98% (active)	95.2% (active)	2%	96% (active)	97.5% (active)
O=C(Nc1ccc(Cl)cc1)Nc1nnc2nc(C(C(=O)/C=C/c3ccccc3)c3nc4nnc(NC(=O)Nc5ccc(Cl)cc5)n4[nH]c3=O)c(=O)[nH]n12	-8%	11%	48.5%	-7%	-3%	48%	4%	2%	46.6%	-8%	2%	28.6%	-11%	7%	39.5%	-6%	8%	63.2%
CC[C@@H]1O[C@@H]([C@@H]2CC[C@](O)([C@]3(C)CC[C@@H]([C@@H](C)[C@@]4(O)CC[C@H](C)[C@@H](C[C@@]5(O)O[C@@H]([C@@H](C)[C@H](O)C[C@H]6CC[C@H](C)[C@@H]([C@@H](C)C(=O)O)O6)CC[C@@H]5C)O4)O3)O2)CC[C@@]1(C)O	10%	90% (active)	88.4% (active)	34%	94% (active)	90.2% (active)	-9%	92% (active)	89.2% (active)	58%	92% (active)	88.2% (active)	-14%	93% (active)	87.2% (active)	-18%	93% (active)	87.7% (active)
COc1cccc(C2c3cc4c(cc3OC(O)C2C)OCO4)c1O (configuration not stated)	-10%	8%	13.6%	-5%	23%	11.5%	1%	24%	-6.55%	7%	4%	12.6%	-4%	27%	34.1%	-7%	30%	58%
O=C1NC(c2ccccc2)(c2ccccc2)C(=O)N1SC(Cl)(Cl)Cl	98% (active)	98% (active)	90.3% (active)	100% (active)	99% (active)	89.3% (active)	99% (active)	99% (active)	90.8% (active)	99% (active)	99% (active)	89.7% (active)	99% (active)	98% (active)	88.5% (active)	98% (active)	99% (active)	87.2% (active)
CCN(CC)CCNc1ccc(C)c2sc3cccc(O)c3c(=O)c12	86% (active)	99% (active)	99.2% (active)	3%	72% (active)	99.7% (active)	15%	96% (active)	99.5% (active)	2%	85% (active)	55.5%	10%	96% (active)	99.5% (active)	12%	99% (active)	99.3% (active)
O=C(Nc1ccccc1)c1cccc2ccccc12	2%	-8%	67.7%	4%	-1%	48%	6%	-4%	55.1%	1%	-6%	24.1%	-18%	0%	51%	-15%	7%	70.8% (active)
COC(=O)C(Cc1ccccc1OC)NC(=O)C(CC(=O)OCc1ccccc1)NC(=O)OCc1ccccc1 (configuration not stated) (Cbz-Asp(OBn)-[Phe(2-OMe)]-OMe; configuration not given here)	-5%	84% (active)	51.5%	0%	37%	58.2%	1%	92% (active)	65.2%	16%	86% (active)	80.5% (active)	-1%	84% (active)	87.8% (active)	0%	84% (active)	54.8%
O=C(Nc1ccc(O)cc1O)c1ccccc1	2%	53%	85% (active)	-15%	61%	76.7% (active)	6%	82% (active)	90.4% (active)	7%	50%	72.3% (active)	11%	46%	89.2% (active)	3%	76% (active)	85.1% (active)
CCCNC(=S)N/N=C(/C)c1nccc2ccccc12	9%	86% (active)	38.1%	4%	98% (active)	20.4%	7%	88% (active)	70% (active)	-8%	7%	17.9%	0%	78% (active)	14.8%	3%	93% (active)	29.4%
CCCCCCCCCCCCCCC/C([O-])=N/[N+](C)(C)CC(C)O (configuration not stated)	98% (active)	98% (active)	90.9% (active)	99% (active)	98% (active)	91.2% (active)	99% (active)	99% (active)	92% (active)	99% (active)	98% (active)	88.2% (active)	99% (active)	98% (active)	91.5% (active)	98% (active)	97% (active)	89.9% (active)
O=C(/C=C(\OB(F)F)c1ccccc1)c1ccccc1	-2%	-4%	100% (active)	-18%	-19%	98.9% (active)	-4%	2%	97.4% (active)	-8%	4%	98.4% (active)	2%	-1%	98.2% (active)	1%	-13%	97.9% (active)
CC(C)(C)OC(=O)N(CCCCNCc1ccc2ccccc2c1)CCCNCc1ccc2ccccc2c1	17%	99% (active)	91% (active)	19%	99% (active)	92.6% (active)	-7%	99% (active)	76.5% (active)	3%	98% (active)	89% (active)	18%	97% (active)	90.5% (active)	26%	99% (active)	91% (active)
O=[N+]([O-])c1ccccc1C(c1ccc2ccccc2c1O)N1CCOCC1 (configuration not stated)	99% (active)	95% (active)	97.5% (active)	100% (active)	97% (active)	97.8% (active)	99% (active)	98% (active)	94.8% (active)	78% (active)	96% (active)	97% (active)	99% (active)	97% (active)	95.8% (active)	98% (active)	97% (active)	95.4% (active)
